KB-V1 MDR tox: KB-V1 MDR subline cytotoxicity; KB-V1 MDR cells viability, CellTiter-Glo, 72 h; Potency, µM (series often up to 46.1 µM), most hits filed as cytotoxic; 400,000 tested, 3.4% active; note: % is set by controls: 0 for no effect and ±100 for the full control effect; nearly all actives have a fitted effect of over 60% in size
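Readout: CellTiter-Glo luminescence, 10 min after addition. Cells: KB-V1 MDR subline, 72 h at 37 degrees C with compound. Analysis: corrected, normalized data fitted to concentration-effect curves.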
RORgamma inh: ROR gamma (mouse) transcription inhibition | AID 2551 | Drosophila S2 Gal4-RORgamma UAS-luciferase reporter, 20 h | Potency, µM (top dose mostly 53.6 µM), inactives show at the highest dose activity change, negative = inhibition, usual class: inhibitors | 310,000 tested, 5.4% active; note: % is set by controls: 0 for no effect and ±100 for the full control effect; nearly all actives have a fitted effect of over 60% in size
Target sequence (P51450 whole entry, looked up, the tested form may be a part): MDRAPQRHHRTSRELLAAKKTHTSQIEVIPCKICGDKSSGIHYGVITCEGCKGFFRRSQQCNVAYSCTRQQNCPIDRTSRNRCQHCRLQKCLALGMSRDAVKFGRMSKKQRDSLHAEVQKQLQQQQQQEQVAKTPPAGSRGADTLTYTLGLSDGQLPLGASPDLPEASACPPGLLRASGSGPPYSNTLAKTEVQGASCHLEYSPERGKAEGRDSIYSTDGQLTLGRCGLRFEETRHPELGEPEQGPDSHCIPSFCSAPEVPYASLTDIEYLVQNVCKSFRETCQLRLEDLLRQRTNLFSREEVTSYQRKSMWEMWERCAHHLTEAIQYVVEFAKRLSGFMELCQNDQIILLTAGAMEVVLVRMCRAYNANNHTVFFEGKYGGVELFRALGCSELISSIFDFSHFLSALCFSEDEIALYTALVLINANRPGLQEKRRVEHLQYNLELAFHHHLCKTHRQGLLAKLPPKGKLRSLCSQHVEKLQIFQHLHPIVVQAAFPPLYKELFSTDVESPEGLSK
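Drosophila Schneider cells stably carrying a metallothionein-driven Gal4 DBD–ROR gamma fusion and a UAS-Photinus luciferase reporter were exposed to compound for 1 hr, then induced with copper sulfate (700 uM final) for 20 hr at ambient temperature before luminescence reading.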
MCF10A rereplic: DNA re-replication induction in MCF 10a cells; MCF 10A DNA re-replication, Hoechst nuclear intensity, 48 h; 350,000 tested, 2.9% active; AID 624296; Potency, µM (top dose mostly 46.1 µM), without a hit: at the highest dose activity, positive = re-replication, hits mostly activators; note: % of control where 0% means no effect; nearly all actives have a fitted effect of over 50% in size
KB-3-1 tox: kills parental KB-3-1 adenocarcinoma cells | KB-3-1 viability, CellTiter-Glo ATP luminescence, 72 h | Potency, µM (series often up to 46.1 µM), actives largely listed as cytotoxic | 400,000 tested, 1.4% active; note: % is set by controls: 0 for no effect and ±100 for the full control effect; nearly all actives have a fitted effect of over 60% in size
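KB-3-1 parental drug-naive adenocarcinoma cells in DMEM/10% FBS, incubated 72 h at 37 C with pin-transferred compounds across a concentration series. Viability by CellTiter-Glo luminescence; concentration-response curves fitted after normalization.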
SW480 rereplic: induces DNA re-replication in SW480 colon adenocarcinoma cells; Potency, µM (series often up to 46.1 µM), for the others: at the top dose re-replication activation, most hits filed as activators; SW480 DNA re-replication, Hoechst DNA content imaging, 48 h; 340,000 tested, 1.8% active; note: % of control where 0% means no effect; nearly all actives have a fitted effect of over 55% in size
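SW480 cells exposed to compounds for 48 hr at 37 C, 5% CO2, then Hoechst-stained 40 min. Nuclear DNA content imaged by fluorescence scanning (405 nm excitation, 500-530 nm emission); re-replication scored as increased high-intensity nuclei.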
Gal4-VP16 FLuc: Gal4-VP16 reporter inhibition counter-screen; Drosophila S2 Gal4-VP16 UAS-luciferase, luminescence, 20 h; Potency, µM (doses to about 53.6 µM), for the others: at the top dose activity, negative = inhibition, most hits filed as inhibitors; 310,000 tested, 3.5% active;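 note: Gal4-VP16 expression switched on by copper sulfate through the metallothionein promoter; % is set by controls: 0 for no effect and ±100 for the full control effect; nearly all actives have a fitted effect of over 50% in size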
* hit, by the source's call; i = inactive; ? = inconclusive; . = no result given; [ ] = another dose, or the depositor's remark. Compounds with a hit are over-represented: about 10% of the library has one in this group of screens. Calls come from the whole dose curve; as a rule, active = well fitted curve in the direction sought with a large enough effect; inconclusive = small, poorly fitted or top-dose-only effect, or another doubt; inactive = no such curve, though single readings can be large; an effect the other way counts as inactive or inconclusive. Potency is the fitted concentration of half-maximal effect.

SMILES | KB-V1 MDR tox | RORgamma inh | MCF10A rereplic | KB-3-1 tox | SW480 rereplic | Gal4-VP16 FLuc
COc1ccc(/C=C/C(=O)c2ccc(C)c([N+](=O)[O-])c2)cc1O | ? | -84% | ? | ? | ? | 16µM*
O=C(NNS(=O)(=O)c1ccc(F)cc1)c1cnn(-c2ccccc2)c1C(F)(F)F | i | ? | 1% | i | 23% | 13µM*
Cc1ccc2oc(=O)c3cnn(CC(=O)Nc4cccc(C(F)(F)F)c4)c3c2c1 | i | . | . | i | . | .
Cc1nc(/C=C/c2ccccc2)[nH]c(=O)c1-c1ccccc1 | 18µM* | -15% | ? | ? | ? | 2%
Cn1nnc2c(N3CCN(c4cccc(Cl)c4)CC3)ncnc21 | i | . | . | i | . | .
O=C(NC1CCCCC1)C(c1ccc2ncccc2c1)N(Cc1ccccc1)C(=O)c1ccc2c(c1)OCCO2 (stereo not drawn) | i | -4% | 0% | i | -3% | -17%
N/C(=N\N=C/c1ccc(F)cc1)N/N=C\c1ccc(F)cc1 | i | ? | ? | i | 4% | -1%
CCn1c2ccccc2c2cc(/C=N/NC(=O)c3ccccc3)ccc21 | i | 8.9µM* | 24% | ? | ? | ?
O=C(CCCN1C(=O)/C(=C/c2ccccc2Cl)SC1=S)Nc1cccnc1 | ? | 0.22µM* | ? | ? | ? | -101%
COc1ccc(CSc2nc(C)cc(=O)[nH]2)cc1Br | 18µM* | 43% | 4% | i | -9% | -2%
COc1ccc(OC2C(=O)N(Cc3ccc(F)cc3)C2c2cc(OC)c(OC)c(OC)c2)cc1 (stereo not drawn) | i | ? | 0% | i | 0% | -10%
O=C(Nc1ccc(F)cc1)N(Cc1ccco1)Cc1cc2cc3c(cc2[nH]c1=O)OCO3 | i | ? | 18µM* | i | 5% | -29%
Cc1ccc(-n2c(C)cc(/C=N/NC(=O)CC3(C)OCCO3)c2C)c(C)c1 | i | -11% | 1% | i | -4% | 6%
CCC1=C(OC(=O)N(CC)CC)N2C(=O)OC(=NCCOC)[C@]2(C)[C@H]2C1=CC[C@H]1C(=O)N(CC(=O)OC)C(=O)[C@H]12 | . | -1% | . | . | . | 0%
Cc1noc(C)c1CSc1nc2ccccc2nc1NS(=O)(=O)c1ccc(Cl)cc1 | ? | ? | 2.6µM* | ? | 2% | -21%
C/C(=N\NC(=O)c1ccc(Cl)cc1)c1ccc(N2CCOCC2)cc1 | i | -24% | 1% | i | 12% | 5%
Cc1nc(NCCc2ccccc2)c2oc3ccccc3c2n1 | 23µM* | -33% | -180%[0.0737 µM] | ? | 2% | ?
COc1ccccc1-c1cnn2c(NC3CCCC3)cc(C)nc12 | ? | 10µM* | 16µM* | i | 28% | ?
CCc1ccc2[nH]c3nc(C)cc(C)c3c(=O)c2c1 | 6.5µM* | -38%[10 µM] | ? | i | 8% | -5%
CN(C)c1ccc(CNC(=O)c2ccccc2NC(=O)c2nsc3ccccc23)cc1 | i | . | . | i | . | .
Cc1cc2c(cc1S(=O)(=O)N(CCN(C)C)Cc1ccco1)OCC(=O)N2 | i | . | . | i | . | .
CC(C)(C)Cc1nc2ccccc2n1CCc1ccccc1 | 18µM* | 7.9µM* | ? | ? | 9% | 16µM*
COc1ccc(Cl)cc1NC(=O)CN(C)C(=O)c1cn2ccccc2n1 | ? | . | ? | ? | 13µM* | .
COc1ccc(-n2nc(C(=O)c3cccs3)cc(-c3nc4ccccc4[nH]3)c2=N)cc1 | 16µM* | 3.2µM* | 7% | ? | ? | 3.5µM*
COc1cccc(-c2ccc(NC(=O)C3CCCN(Cc4cnc(C)n4C)C3)cc2)c1 (stereo not drawn) | . | -30% | ? | . | -2% | -5%
SMILES | KB-V1 MDR tox | RORgamma inh | MCF10A rereplic | KB-3-1 tox | SW480 rereplic | Gal4-VP16 FLuc
O=C1Cc2ccccc2C(c2ccc(Br)cc2)N1 (stereo not drawn) | ? | 11% | 2% | i | ? | 3%
COc1ccc(N=CC=C2OC(C)(C)C(C)(C)O2)cc1OC | i | 0% | 9% | i | -25% | -1%
COc1cccc(N(C(=O)CCl)C(C(=O)NCCc2ccccc2)c2cccs2)c1 (stereo not drawn) | ? | 13µM* | 16µM* | ? | ? | -18%
Cc1ccc2c(c1)c1c3n2CCCNC3CCC1 (stereo not drawn) | i | -6% | -1% | i | 10% | -2%
COc1ccc(NC(=O)CC2CCCC2)cc1S(=O)(=O)N1CCCCC1 | i | 21% | 24% | i | 0% | -14%
CCOC(=O)c1ccc(NCc2ccc3c(c2)OCO3)cc1 | 21µM* | 10% | ? | i | ? | -10%
CNC(=S)N/N=C/c1ccc(C(C)C)cc1 | ? | . | ? | ? | -6% | .
O=C(COc1cccc2cccnc12)NNC(=S)Nc1ccccc1 | . | 0.89µM* | . | . | . | -2%
O=C(NC1CCN(Cc2nnnn2CCc2ccccc2)CC1)c1ccccc1F | 16µM* | -11% | 1% | i | -6% | -14%
Cc1cc(-c2ccccc2)nc(N/N=C/c2ccco2)n1 | ? | 8.9µM* | -3% | i | 8% | ?
COc1ccc(N2CCN(C(=O)c3csc4ccccc34)CC2)cc1 | 21µM* | ? | 9% | i | 1% | -5%
CCC(C(=O)N1CCN(c2cc(Cl)ccc2C)CC1)n1nc(C)c2sc3ccccc3c2c1=O (stereo not drawn) | i | . | . | i | . | .
CCCCn1nnnc1C(c1ccccc1OC(F)(F)F)N1CCN(C/C=C/c2ccccc2)CC1 (stereo not drawn) | ? | . | . | i | . | .
CC(=O)N/N=C/c1cc(C(C)C)cc(/C=N/NC(C)=O)c1O | ? | -1% | 18µM* | i | 15µM* | -6%
CC1CC(C)CN(S(=O)(=O)c2ccc3c(c2)CC(=O)N3)C1 (stereo not drawn) | i | . | -3% | i | -12% | .
O=C(/C=C/c1ccc([N+](=O)[O-])s1)N1CCCCC1 | ? | 11µM* | ? | 15µM* | 5.8µM* | ?
COC(=O)c1nc(-c2ccc(C)cc2)oc1N(C)C | ? | 19% | 5% | i | -4% | 0%
O=C(NC(=S)Nc1ccc(N2CCOCC2)c(Cl)c1)C(c1ccccc1)c1ccccc1 | i | 2.8µM* | 17% | ? | 22% | 5.6µM*

Screening data (PubChem BioAssay)
